High-throughput results deposited in PubChem by National Center for Advancing Translational Sciences (NCATS).
AMA1 RON2 block – qHTS for Inhibitors of AMA1-RON; Towards Development of Antimalarial Drug Lead: Primary Screen; AID 720542, 2013; Plasmodium falciparum AMA1 (3D7) - RON2 peptide interaction; hit rate 0.2% among 360,000; Potency, µM (top dose mostly 58.2 µM), inactives show at the top dose activity change, negative = inhibition, usual class: inhibitors; AlphaScreen AMA1-biotinylated RON2 peptide binding;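 note: 0% = vehicle wells and -100% = peptide control; nearly all actives have a fitted effect of over 45% in size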
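AMA1 (3D7) with his tag at 25 nM final met compounds first, then biotinylated RON2 peptide at 25 nM; detection used donor plus acceptor beads, 10 µg/mL apiece, read by AlphaScreen after 30 min at room temperature.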
AmpC inh no detg – qHTS Inhibitors of AmpC Beta-Lactamase (assay without detergent) | hit rate 0.52% among 330,000 | AID 485341, 2010 | AmpC nitrocefin hydrolysis, absorbance 480 nm, 0.0001% Triton | P00811 | Potency, µM (titrated, usually from 57.1 µM), for the others: at the highest dose activity change, negative = inhibition, actives largely listed as inhibitors;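 note: plate controls were no compound for no effect and no enzyme for full effect; nearly all actives have a fitted effect of over 20% in size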
Target sequence (P00811 whole entry, looked up): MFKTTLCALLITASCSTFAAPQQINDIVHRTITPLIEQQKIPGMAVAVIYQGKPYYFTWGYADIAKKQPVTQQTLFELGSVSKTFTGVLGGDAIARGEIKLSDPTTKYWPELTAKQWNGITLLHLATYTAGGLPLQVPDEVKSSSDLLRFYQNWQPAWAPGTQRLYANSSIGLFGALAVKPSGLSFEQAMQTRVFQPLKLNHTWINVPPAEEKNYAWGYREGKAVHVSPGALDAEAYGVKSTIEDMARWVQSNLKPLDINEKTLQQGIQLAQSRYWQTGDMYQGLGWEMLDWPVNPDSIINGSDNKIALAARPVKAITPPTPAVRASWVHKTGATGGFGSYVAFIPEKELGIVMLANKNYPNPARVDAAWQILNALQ
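AmpC (5.3 nM in the dispensed reagent) in 20 mM phosphate pH 7.0 with 0.01% (detergent screen) or 0.0001% Triton X-100 was preincubated with compounds for 15 min at room temperature. Nitrocefin was then added from an 800 uM solution, and hydrolysis was followed at 480 nm.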
Giardia FBPA inh-1 – qHTS Assay for Inhibitors of Fructose-1,6-bisphosphate Aldolase from Giardia Lamblia; A8B2U2; purified Giardia FBPA; AID 2451, 2010; Potency, µM (top dose mostly 59.6 µM), without a hit: top-dose activity, negative = inhibition, hits mostly inhibitors; hit rate 0.71% among 290,000; note: nearly all actives have a fitted effect of over 55% in size
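Giardia FBPA (40 nM reagent) was preincubated 10 min at RT with compound (up to 57.5 uM final), then substrate plus GAPDH/TPI/NAD/arsenate coupling system with diaphorase/resazurin was added; resorufin fluorescence (525/598 nm) was read after 20 min.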
AmpC inh detg – qHTS Inhibitors of AmpC Beta-Lactamase (assay with detergent); P00811; AmpC hydrolysis of nitrocefin, absorbance 480 nm, 0.01% Triton; Potency, µM (doses to about 114 µM), for the others: at the top dose activity change, negative = inhibition, most hits filed as inhibitors; hit rate 0.041% among 370,000; AID 485294, 2010;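 note: 0% = no-compound wells and -100% = no-enzyme wells; nearly all actives have a fitted effect of over 25% in size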
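AmpC (5.3 nM in the dispensed reagent) in 20 mM phosphate pH 7.0 with 0.01% (detergent screen) or 0.0001% Triton X-100 was preincubated with compounds for 15 min at room temperature. Nitrocefin was then added from an 800 uM solution, and hydrolysis was followed at 480 nm.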
LmPK inhibitor – qHTS Assay for Inhibitors of Leishmania Mexicana Pyruvate Kinase (LmPK). purified LmPK, Kinase-Glo ATP luminescence, 1 h. Potency, µM (series often up to 57.5 µM), inactives show at the highest dose activity change, negative = inhibition, actives largely listed as inhibitors. hit rate 0.37% among 290,000. AID 1721, 2009
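0.1 nM LmPK, 0.5 mM PEP, 0.1 mM ADP; 50 mM imidazole pH 7.2, 7 mM MgCl2, 50 mM KCl; 1 h RT. Kinase-Glo luminescence readout, normalized to no-enzyme (full inhibition) and uninhibited wells.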
Giardia growth – qHTS Assay for Inhibitors of Fructose-1,6-bisphosphate Aldolase from Giardia Lamblia: Giardia lamblia growth inhibition. Giardia lamblia trophozoite growth inhibition. shares compounds with Giardia FBPA inh-1. AID 2785, 2010. Potency, µM (titrated, usually from 57.5 µM), for inactives: at the highest dose activity change, negative = inhibition, usual class: inhibitors. hit rate 5% among 1,500;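 note: trophozoites exposed to compound for 48 h at 37 °C; nearly all actives have a fitted effect of over 70% in size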
Mammalian tox – qHTS Assay for Inhibitors of Fructose-1,6-bisphosphate Aldolase from Giardia Lamblia: Mammalian cellular toxicity | mammalian cell viability counter-screen, qHTS | hit rate 4% among 1,500 | Potency, µM (titrated, usually from 57.5 µM), without a hit: at the highest dose viability change, negative = toxicity, most hits filed as inhibitors | shares compounds with Giardia FBPA inh-1;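 note: Chinese hamster ovary cells used as mammalian cytotoxicity surrogate; viability measured as cellular ATP by luminescence; compound exposure lasted 48 h before reading; nearly all actives have a fitted effect of over 60% in size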
Giardia FBPA inh-2 – qHTS Assay for Inhibitors of Fructose-1,6-bisphosphate Aldolase from Giardia Lamblia: Primary screen confirmation; shares compounds with Giardia FBPA inh-1; purified Giardia aldolase enzyme activity, qHTS; Potency, µM (doses to about 57.5 µM), inactives show at the top dose activity change, negative = inhibition, usual class: inhibitors; hit rate 5% among 1,500; note: nearly all actives have a fitted effect of over 45% in size
Rabbit aldolase – qHTS Assay for Inhibitors of Fructose-1,6-bisphosphate Aldolase from Giardia Lamblia: Rabbit FBPA Selectivity; hit rate 4% among 1,500; Potency, µM (top dose mostly 57.5 µM), for inactives: at the highest dose activity, negative = inhibition, actives largely listed as inhibitors; shares compounds with Giardia FBPA inh-1; Rabbit muscle FBPA enzyme inhibition, selectivity counter-screen; AID 2794, 2010; note: nearly all actives have a fitted effect of over 60% in size
GAPDH coupling – qHTS Assay for Inhibitors of Fructose-1,6-bisphosphate Aldolase from Giardia Lamblia: Coupling assay counterscreen confirmation; shares compounds with Giardia FBPA inh-1; GAPDH coupling enzyme counterscreen, biochemical, qHTS; Potency, µM (highest dose often 57.5 µM), for inactives: top-dose activity change, negative = inhibition, usual class: inhibitors; hit rate 6% among 1,500; AID 2795, 2010; note: nearly all actives have a fitted effect of over 55% in size
* hit, by the source's call; u = inconclusive; x = no result given; [ ] = dose if it differs, or a comment. Sampled rows, rich in hits. Any-hit rate of the full collection: about 1.3%. Calls come from the whole dose curve; as a rule, active = well fitted curve in the direction sought with a large enough effect; inconclusive = small, poorly fitted or top-dose-only effect, or another doubt; inactive = no such curve, though single readings can be large; an effect the other way counts as inactive or inconclusive. Unless noted, % is set by controls: 0 for no effect and ±100 for the full control effect; potency is the fitted concentration of half-maximal effect.

SMILES	AMA1 RON2 block	AmpC inh no detg	Giardia FBPA inh-1	AmpC inh detg	LmPK inhibitor	Giardia growth	Mammalian tox	Giardia FBPA inh-2	Rabbit aldolase	GAPDH coupling
O=c1oc2ccccc2nc1/C=C(\O)c1ccccc1	106%	-29%	u	-4%	9%	x	x	x	x	x
CC(=O)NC(c1ccccc1)c1cc([N+](=O)[O-])c2cccnc2c1O (configuration not stated)	-27%	-23%	20µM*	-10%	-1%	18µM*	u	3.2µM*	u	13µM*
CCC1CCC2(CC1)NNC(=S)NN2	14%	-13%	13µM*	-5%	-5%	-11%[10.4 µM]	6%	-6%	2%	5%
COc1ccc(-c2cc(=O)c3ccccc3o2)cc1OC	x	x	7.9µM*	x	x	-24%[38.3 µM]	u	u	u	-27%
C[C@H](O)CON1C(=O)c2ccccc2C1=O	x	x	2%	x	x	x	x	x	x	x
COc1ccc(S(=O)(=O)N(C)C[C@H]2Oc3c(cccc3N(C)C)C(=O)N([C@H](C)CO)C[C@@H]2C)cc1	18%	179%	x	x	x	x	x	x	x	x
COc1ccc(OC)c(NC(=O)CN(C)CC(=O)Nc2ccccc2Br)c1	40%	-6%[11.4 µM]	18µM*	-11%	-1%	-14%	8%	-4%	7%	6%
O=C(Cn1c(Cn2c(-c3cnccn3)nc3ccccc32)nc2ccccc21)c1ccc(OC(F)(F)F)cc1	4%	x	x	x	x	x	x	x	x	x
CCOc1ccc(NC(=O)CC(NCc2ccccn2)C(=O)O)cc1 (configuration not stated)	-94%	-1%	5µM*	1%	-2%	-14%[38.3 µM]	22%	13%	-5%	-25%
O=C(NC(Cc1ccccc1)C(=O)O)/C(=C/c1ccc([N+](=O)[O-])cc1)NC(=O)c1ccc(Br)o1 (configuration not stated)	-4%	-14%	9%	0%	-4%	x	x	x	x	x
CCOc1ccccc1CNC(=O)c1ccc(NC(=O)N2CC(C)Sc3ccccc32)cc1 (configuration not stated)	x	x	x	-6%	x	x	x	x	x	x
COc1cc(/C=N/N=C2/NC(=O)C(CC(=O)O)S2)ccc1OCc1ccc(Cl)cc1 (configuration not stated)	55%	-20%	7%	u	u	x	x	x	x	x
COC/C=C/C1=CC2=CC(=O)C(C)(OC(=O)c3cnc4ccccc4n3)C(=O)C2=CN1Cc1ccccc1 (configuration not stated)	-27%	99%	2.2µM*	-6%	-3%[11.5 µM]	-20%[38.3 µM]	-8%	u	u	25µM*
